# Source: PubChem BioAssay (NCI)
# This is part of a sample that, as a whole, favours compounds with a hit. Of some 79,000 tested, about 15% had one in any assay. Unmarked numbers belong to inactive results. Activity calls are given as the source filed them. Cut-off read from the data, not from the text of the source: active = growth inhibition above about 70%; inactive = the rest.
# Key:
# [1] = NCI Yeast Anticancer Drug Screen. Data for the rad52 strain (AID 147);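 note: 0% = growth of vehicle-treated control cultures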; conditions: S. cerevisiae rad52 mutant growth inhibition, hits give high values
# How it was run: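 Here a repair-compromised yeast strain receives each compound; its growth is then quantified and normalised to vehicle-only controls.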
# [2] = NCI Yeast Anticancer Drug Screen. Data for the wt1 strain (AID 149);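 note: 0% = growth of vehicle-treated wt1 cultures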; conditions: S. cerevisiae wt1 strain (SPY 50644) growth inhibition, hits give high values
# How it was run: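 Readout: yeast growth inhibition, normalised to vehicle controls, in the wt1 strain exposed to test compounds.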
# [3] = NCI Yeast Anticancer Drug Screen. Data for the rad50EPP+ strain (AID 151);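 note: 0% = growth of vehicle-treated control cultures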; conditions: S. cerevisiae rad50 mutant strain, hits give high values
# How it was run: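 Read-out is yeast growth inhibition relative to vehicle; cells used were the rad50EPP+ strain.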
# [4] = NCI Yeast Anticancer Drug Screen. Data for the mgt1 strain (AID 153); conditions: S. cerevisiae mgt1 mutant growth inhibition, hits give high values
# How it was run: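 Measured: inhibition of mgt1 yeast growth by compound, normalized to vehicle-treated cultures.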
# [5] = NCI Yeast Anticancer Drug Screen. Data for the rad50 strain (AID 155);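 note: 0% = growth of vehicle-only cultures of the same strain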; conditions: S. cerevisiae rad50 strain growth inhibition, hits give high values
# How it was run: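 Compounds were tested on a yeast strain with an engineered DNA damage repair alteration; the reported value is growth inhibition normalised to vehicle treatment.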
# [6] = NCI Yeast Anticancer Drug Screen. Data for the mec2-1 strain (AID 157); conditions: S. cerevisiae mec2-1 strain, hits give high values
# How it was run: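 Using mec2-1 yeast: add compound, measure growth, express inhibition versus vehicle-treated cultures.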
# [7] = NCI Yeast Anticancer Drug Screen. Data for the rad14 strain (AID 159);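 note: 0% = growth of vehicle-treated control cultures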; conditions: S. cerevisiae rad14 strain growth inhibition, hits give high values
# How it was run: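 Compound-treated yeast with a defined DNA-repair lesion; growth inhibition normalised to vehicle-treated cultures.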
# [8] = NCI Yeast Anticancer Drug Screen. Data for the sgs1 mgt1 strain (AID 161);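 note: 0% = growth of cultures given vehicle only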; conditions: S. cerevisiae sgs1 mgt1 strain, hits give high values
# How it was run: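 Growth of a repair-deficient yeast mutant was monitored after compound treatment and expressed as inhibition relative to vehicle-treated cultures.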
# [9] = NCI Yeast Anticancer Drug Screen. Data for the CLN2oe strain (AID 163);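 note: 0% = growth of vehicle-only control cultures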; conditions: S. cerevisiae CLN2oe strain, hits give high values
# How it was run: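 Whole-cell yeast growth assay. A strain engineered for altered cell-cycle control received compound, and inhibition relative to vehicle-treated cultures was recorded.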
# [10] = NCI Yeast Anticancer Drug Screen. Data for the cln2 rad14 strain (AID 165);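 note: 0% = growth equal to vehicle treated cultures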; conditions: S. cerevisiae cln2 rad14 strain, hits give high values
# How it was run: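 Yeast strain cln2 rad14, bearing defects in cell cycle control and DNA repair, serves as the test system; values reflect growth inhibition compared with vehicle.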
# [11] = NCI Yeast Anticancer Drug Screen. Data for the bub3 strain (AID 167); conditions: S. cerevisiae bub3 mutant strain, hits give high values
# How it was run: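 Growth of a checkpoint-deficient yeast mutant is measured after compound exposure. Values represent inhibition relative to vehicle.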
# [12] = NCI Yeast Anticancer Drug Screen. Data for the wt2 strain (AID 169);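 note: 0% = growth of vehicle-treated yeast cultures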; conditions: S. cerevisiae wt2 strain growth inhibition, hits give high values
# How it was run: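 Treated yeast vs. vehicle-treated yeast: growth inhibition determined.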
# [13] = NCI Yeast Anticancer Drug Screen. Data for the mlh1 strain (AID 171);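 note: 0% = growth of vehicle-treated control cultures of the same strain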; conditions: S. cerevisiae mlh1 strain growth inhibition, hits give high values
# How it was run: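 A yeast strain with a defined genetic lesion serves as the test organism. Cultures receive compound or vehicle, and growth is measured.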
# [14] = NCI Yeast Anticancer Drug Screen. Data for the sgs1 strain (AID 173);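 note: 0% = growth of vehicle-only control cultures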; conditions: S. cerevisiae sgs1 mutant, hits give high values
# How it was run: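 A genetically defined yeast mutant is incubated with the test compound, and its growth is compared to that of the same strain given vehicle.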
# [15] = NCI Yeast Anticancer Drug Screen. Data for the mlh1 rad18 strain (AID 175); conditions: S. cerevisiae mlh1 rad18 strain growth inhibition, hits give high values
# How it was run: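 Steps: expose repair-defective yeast to compound; measure growth; express inhibition against vehicle-treated controls.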
# [16] = NCI Yeast Anticancer Drug Screen. Data for the rad18 strain (AID 177); conditions: S. cerevisiae rad18 mutant growth inhibition, hits give high values
# How it was run: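 Measured value is growth inhibition of a yeast strain bearing a DNA repair alteration, referenced to vehicle-treated cells.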
# [17] = at 5.0 µM (retest, dose inferred, filed as 0.5)
# [18] = at 50.0 µM (retest, dose inferred, filed as 5.0)
structure (smiles),measurement,setting,value
Cc1nc2sc3c(c2c(=O)o1)CCCC3,growth inhibition,[1]; at 1.2 µM,0%
same,growth inhibition,[1]; at 3.7 µM,2%
same,growth inhibition,[1]; at 11.0 µM,1%
same,growth inhibition,[1]; at 33.0 µM,6%
same,growth inhibition,[1]; at 100.0 µM,4%
same,growth inhibition,[2]; at 1.2 µM,-1%
same,growth inhibition,[2]; at 3.7 µM,0%
same,growth inhibition,[2]; at 11.0 µM,1%
same,growth inhibition,[2]; at 33.0 µM,-1%
same,growth inhibition,[2]; at 100.0 µM,2%
same,growth inhibition,[3]; at 1.2 µM,-6%
same,growth inhibition,[3]; at 3.7 µM,-8%
same,growth inhibition,[3]; at 11.0 µM,-10%
same,growth inhibition,[3]; at 33.0 µM,-3%
same,growth inhibition,[3]; at 100.0 µM,-1%
same,growth inhibition,[4]; at 1.2 µM,-1%
same,growth inhibition,[4]; at 3.7 µM,-1%
same,growth inhibition,[4]; at 11.0 µM,18%
same,growth inhibition,[4]; at 33.0 µM,-2%
same,growth inhibition,[4]; at 100.0 µM,7%
same,growth inhibition,[5]; at 1.2 µM,0%
same,growth inhibition,[5]; at 3.7 µM,2%
same,growth inhibition,[5]; [17],18%
same,growth inhibition,[5]; at 11.0 µM,-11%
same,growth inhibition,[5]; at 33.0 µM,7%
same,growth inhibition,[5]; [18],10%
same,growth inhibition,[5]; at 50.0 µM,4.2%
same,growth inhibition,[5]; at 100.0 µM,5%
same,growth inhibition,[6]; at 1.2 µM,2%
same,growth inhibition,[6]; at 3.7 µM,2%
same,growth inhibition,[6]; [17],5%
same,growth inhibition,[6]; at 11.0 µM,2%
same,growth inhibition,[6]; at 33.0 µM,6%
same,growth inhibition,[6]; [18],-4%
same,growth inhibition,[6]; at 50.0 µM,25.3%
same,growth inhibition,[6]; at 100.0 µM,6%
same,growth inhibition,[7]; at 1.2 µM,0%
same,growth inhibition,[7]; at 3.7 µM,-4%
same,growth inhibition,[7]; at 11.0 µM,2%
same,growth inhibition,[7]; at 33.0 µM,13%
same,growth inhibition,[7]; at 100.0 µM,10%
same,growth inhibition,[8]; [17],-6%
same,growth inhibition,[8]; [18],14%
same,growth inhibition,[8]; at 50.0 µM,26.6%
same,growth inhibition,[9]; at 1.2 µM,-1%
same,growth inhibition,[9]; at 3.7 µM,1%
same,growth inhibition,[9]; at 11.0 µM,2%
same,growth inhibition,[9]; at 33.0 µM,6%
same,growth inhibition,[9]; at 100.0 µM,14%
same,growth inhibition,[10]; [17],23%
same,growth inhibition,[10]; [18],3%
same,growth inhibition,[10]; at 50.0 µM,4.5%
same,growth inhibition,[11]; at 1.2 µM,6%
same,growth inhibition,[11]; at 3.7 µM,18%
same,growth inhibition,[11]; [17],30%
same,growth inhibition,[11]; at 11.0 µM,31%
same,growth inhibition,[11]; at 33.0 µM,39%
same,growth inhibition,[11]; [18],51%
same,growth inhibition,[11]; at 50.0 µM,72.9% (active)
same,growth inhibition,[11]; at 100.0 µM,28%
same,growth inhibition,[12]; at 1.2 µM,-1%
same,growth inhibition,[12]; at 3.7 µM,1%
same,growth inhibition,[12]; at 11.0 µM,1%
same,growth inhibition,[12]; at 33.0 µM,3%
same,growth inhibition,[12]; at 100.0 µM,4%
same,growth inhibition,[13]; at 1.2 µM,1%
same,growth inhibition,[13]; at 3.7 µM,-3%
same,growth inhibition,[13]; at 11.0 µM,5%
same,growth inhibition,[13]; at 33.0 µM,2%
same,growth inhibition,[13]; at 100.0 µM,2%
same,growth inhibition,[14]; at 1.2 µM,-2%
same,growth inhibition,[14]; at 3.7 µM,-4%
same,growth inhibition,[14]; at 11.0 µM,-2%
same,growth inhibition,[14]; at 33.0 µM,1%
same,growth inhibition,[14]; at 100.0 µM,2%
same,growth inhibition,[15]; [17],-2%
same,growth inhibition,[15]; [18],-2%
same,growth inhibition,[15]; at 50.0 µM,26%
same,growth inhibition,[16]; at 1.2 µM,-3%
same,growth inhibition,[16]; at 3.7 µM,-3%
same,growth inhibition,[16]; at 11.0 µM,-4%
same,growth inhibition,[16]; at 33.0 µM,-15%
same,growth inhibition,[16]; at 100.0 µM,1%
CCc1c(Cl)c(C)c(Cl)c(O)c1Cl,growth inhibition,[1]; at 1.2 µM,-22%
same,growth inhibition,[1]; at 3.7 µM,-30%
same,growth inhibition,[1]; at 11.0 µM,-9%
same,growth inhibition,[1]; at 33.0 µM,97% (active)
same,growth inhibition,[1]; at 100.0 µM,99% (active)
same,growth inhibition,[2]; at 1.2 µM,-27%
same,growth inhibition,[2]; at 3.7 µM,-25%
same,growth inhibition,[2]; at 11.0 µM,1%
same,growth inhibition,[2]; at 33.0 µM,93% (active)
same,growth inhibition,[2]; at 100.0 µM,98% (active)
same,growth inhibition,[3]; at 1.2 µM,-7%
same,growth inhibition,[3]; at 3.7 µM,0%
same,growth inhibition,[3]; at 11.0 µM,32%
same,growth inhibition,[3]; at 33.0 µM,87% (active)
same,growth inhibition,[3]; at 100.0 µM,96% (active)
same,growth inhibition,[4]; at 1.2 µM,-33%
same,growth inhibition,[4]; at 3.7 µM,-32%
same,growth inhibition,[4]; at 11.0 µM,-14%
same,growth inhibition,[4]; at 33.0 µM,98% (active)
same,growth inhibition,[4]; at 100.0 µM,99% (active)
same,growth inhibition,[5]; at 1.2 µM,-11%
same,growth inhibition,[5]; at 3.7 µM,-28%
same,growth inhibition,[5]; [17],57%
same,growth inhibition,[5]; at 11.0 µM,6%
same,growth inhibition,[5]; at 33.0 µM,96% (active)
same,growth inhibition,[5]; [18],98% (active)
same,growth inhibition,[5]; at 50.0 µM,92% (active)
same,growth inhibition,[5]; at 100.0 µM,99% (active)
same,growth inhibition,[6]; at 1.2 µM,-28%
same,growth inhibition,[6]; at 3.7 µM,-12%
same,growth inhibition,[6]; [17],61%
same,growth inhibition,[6]; at 11.0 µM,2%
same,growth inhibition,[6]; at 33.0 µM,95% (active)
same,growth inhibition,[6]; [18],98% (active)
same,growth inhibition,[6]; at 50.0 µM,93.3% (active)
same,growth inhibition,[6]; at 100.0 µM,97% (active)
same,growth inhibition,[7]; at 1.2 µM,-11%
same,growth inhibition,[7]; at 3.7 µM,-12%
same,growth inhibition,[7]; at 11.0 µM,10%
same,growth inhibition,[7]; at 33.0 µM,98% (active)
same,growth inhibition,[7]; at 100.0 µM,99% (active)
same,growth inhibition,[8]; [17],-16%
same,growth inhibition,[8]; [18],97% (active)
same,growth inhibition,[8]; at 50.0 µM,93.8% (active)
same,growth inhibition,[9]; at 1.2 µM,13%
same,growth inhibition,[9]; at 3.7 µM,17%
same,growth inhibition,[9]; at 11.0 µM,11%
same,growth inhibition,[9]; at 33.0 µM,90% (active)
same,growth inhibition,[9]; at 100.0 µM,99% (active)
same,growth inhibition,[10]; [17],38%
same,growth inhibition,[10]; [18],98% (active)
same,growth inhibition,[10]; at 50.0 µM,92.8% (active)
same,growth inhibition,[11]; at 1.2 µM,1%
same,growth inhibition,[11]; at 3.7 µM,-4%
same,growth inhibition,[11]; [17],16%
same,growth inhibition,[11]; at 11.0 µM,5%
same,growth inhibition,[11]; at 33.0 µM,96% (active)
same,growth inhibition,[11]; [18],98% (active)
same,growth inhibition,[11]; at 50.0 µM,92.9% (active)
same,growth inhibition,[11]; at 100.0 µM,99% (active)
same,growth inhibition,[12]; at 1.2 µM,-8%
same,growth inhibition,[12]; at 3.7 µM,-12%
same,growth inhibition,[12]; at 11.0 µM,2%
same,growth inhibition,[12]; at 33.0 µM,97% (active)
same,growth inhibition,[12]; at 100.0 µM,99% (active)
same,growth inhibition,[13]; at 1.2 µM,-12%
same,growth inhibition,[13]; at 3.7 µM,-8%
same,growth inhibition,[13]; at 11.0 µM,7%
same,growth inhibition,[13]; at 33.0 µM,95% (active)
same,growth inhibition,[13]; at 100.0 µM,99% (active)
same,growth inhibition,[14]; at 1.2 µM,-4%
same,growth inhibition,[14]; at 3.7 µM,-13%
same,growth inhibition,[14]; at 11.0 µM,14%
same,growth inhibition,[14]; at 33.0 µM,96% (active)
same,growth inhibition,[14]; at 100.0 µM,99% (active)
same,growth inhibition,[15]; [17],38%
same,growth inhibition,[15]; [18],98% (active)
same,growth inhibition,[15]; at 50.0 µM,92% (active)
same,growth inhibition,[16]; at 1.2 µM,-19%
same,growth inhibition,[16]; at 3.7 µM,-32%
same,growth inhibition,[16]; at 11.0 µM,-19%
same,growth inhibition,[16]; at 33.0 µM,96% (active)
same,growth inhibition,[16]; at 100.0 µM,99% (active)
